# Assay outcomes as filed in PubChem.
# An excerpt weighted towards active compounds, which were near 9.2% of everything screened.
# NPC1 promoter act: NPC1 promoter activation; Potency, µM (series often up to 9.22 µM), hits mostly activators; Huh7 NPC1 promoter luciferase reporter, 24 h; actives 2.4% (n = 320,000); also: nearly all actives have a fitted effect of over 60% in size
#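 Luciferase expression driven by the NPC1 promoter was measured in stably transfected Huh7 cells after a 24 h compound incubation, using a luciferase reagent and a luminescence read.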
# Rab9 promoter act: activators of Rab9 promoter | AID 485297 | actives 2.8% (n = 320,000) | Potency, µM (doses to about 9.22 µM), usual class: activators | Huh7 Rab9 promoter-luciferase reporter, luminescence, 24 h; also: nearly all actives have a fitted effect of over 60% in size
#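 Quantitative HTS format; Huh7 Rab9-luciferase reporter cells (1500/well) receive compound 2 h post-plating, incubate 24 h at 37 °C, then get luciferase reagent for 10 min before luminescence reading.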
# ELG1 DNA repair: inhibitors of ELG1-dependent DNA repair in HEK293T cells. HEK293T ELG1-luciferase reporter, luminescence, 16 h; DNA damage induced by 5-fluorouridine. Potency, µM (doses to about 46.1 µM), hits mostly inhibitors. actives 2.3% (n = 330,000); also: nearly all actives have a fitted effect of over 55% in size
#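 Reporter activity after DNA damage by 5-fluorouridine is monitored. Compound-treated cells incubate 16 hr at 37 °C, then ONE-Glo is added for 30 min before luminescence reading.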
# FLuc counter: counter-screen for miR-21 project: firefly luciferase inhibitors or activators | actives 6.9% (n = 360,000) | Potency, µM (top dose mostly 57.5 µM), actives largely listed as inhibitors | purified FLuc, Km substrates, luminescence inhibition | P08659; also: nearly all actives have a fitted effect of over 55% in size
# Target sequence (P08659 whole entry, looked up): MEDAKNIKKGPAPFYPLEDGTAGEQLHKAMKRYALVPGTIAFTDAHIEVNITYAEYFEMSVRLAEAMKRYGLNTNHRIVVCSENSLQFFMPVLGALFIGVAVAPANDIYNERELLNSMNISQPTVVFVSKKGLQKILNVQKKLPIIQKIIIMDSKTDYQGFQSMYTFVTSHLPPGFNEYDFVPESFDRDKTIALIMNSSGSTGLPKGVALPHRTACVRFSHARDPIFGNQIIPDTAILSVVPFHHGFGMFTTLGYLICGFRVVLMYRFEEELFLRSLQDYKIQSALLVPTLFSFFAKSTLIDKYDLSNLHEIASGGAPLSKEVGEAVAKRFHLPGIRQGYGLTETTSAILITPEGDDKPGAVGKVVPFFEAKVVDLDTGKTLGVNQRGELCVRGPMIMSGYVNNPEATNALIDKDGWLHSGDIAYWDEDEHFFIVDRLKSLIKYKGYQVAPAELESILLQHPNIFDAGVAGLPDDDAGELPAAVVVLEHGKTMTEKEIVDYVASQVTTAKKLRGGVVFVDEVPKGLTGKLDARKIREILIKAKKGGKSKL
#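 Purified P. pyralis luciferase (10nM final) with 10uM D-luciferin and 10uM ATP (Km levels) in 50mM Tris acetate pH 7.5, 10mM Mg acetate, 0.01% Tween-20, 0.05% BSA; qHTS 6-point titration, ~60 µM downward; luminescence read.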
# SMN2 splice enh: enhancers of SMN2 splice variant expression. HEK293 SMN2-luciferase splicing reporter, luminescence, 30-36 h. Potency, µM (doses to about 46.1 µM), hits mostly activators. actives 2.8% (n = 210,000). AID 1458; also: nearly all actives have a fitted effect of over 55% in size
#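 qHTS luciferase splicing reporter: luminescence rises when SMN2 exon 7 is included in transfected HEK293 cells. Compound exposure lasted 30-36 h at 37C, with 4.5 mM final sodium butyrate as control, followed by a ONE-Glo read.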
# ELG1 genotox: inducers of genotoxicity in HEK293T ELG1-luciferase cells | Potency, µM (titrated, usually from 46 µM), hits mostly activators | HEK293T ELG1-luciferase reporter, luminescence, 16 h | AID 504466 | actives 1.3% (n = 330,000); also: nearly all actives have a fitted effect of over 60% in size
#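 Screening used a luciferase reporter fused to human ELG1 in HEK293T cells. Luminescence was read on a CCD plate imager after 16 hr exposure and 30 min ONE-Glo incubation.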
# Numbers stand for hits; 0 = inactive; ? = inconclusive; - = not tested or not shown; [ ] = dose if it differs, or a comment. Calls follow the shape of the dose curve; as a rule, active = well fitted curve in the direction sought with a large enough effect; inconclusive = small, poorly fitted or top-dose-only effect, or another doubt; inactive = no such curve, though single readings can be large; an effect the other way counts as inactive or inconclusive.
SMILES,NPC1 promoter act,Rab9 promoter act,ELG1 DNA repair,FLuc counter,SMN2 splice enh,ELG1 genotox
Cc1cccc(N2CCN(C(=O)CNC(=O)c3cccc([N+](=O)[O-])c3)CC2)c1C,0,0,18µM,0,-,0
COc1cc(OC)c(N(C)S(=O)(=O)c2cccc(C(=O)Nc3nc(C)cs3)c2)cc1Cl,0,0,18µM,0,-,0
Cc1ccccc1CNC(=O)c1oc2c(c1C)-c1nn(Cc3ccc(Cl)cc3)cc1CC2,-,-,-,0,-,-
CC(C)c1ccc(NCCC(=O)c2cccs2)cc1,?,?,?,12µM,0,?
COc1ccc(-c2ccc(CCC(=O)O)n2CC(=O)Nc2cccc(C(F)(F)F)c2)cc1,-,-,-,?,0,-
Cc1ccccc1C(=O)Oc1cc(N)n(S(C)(=O)=O)n1,0,0,?,?,0,0
Cc1cccc(NC(=O)c2oc3ccc(S(=O)(=O)N(C)C4CCCCC4)cc3c2C)c1C,-,-,-,0,-,-
O=C(Nc1cnc2ccccc2c1)c1ccco1,1.4µM,0.63µM,?,7.6µM,14µM,?
Nc1nonc1C(=O)N/N=C/c1cccc([N+](=O)[O-])c1,0,0,0,12µM,0,0
N#Cc1ccsc1NC(=O)c1ccc(Cl)c([N+](=O)[O-])c1,0,0,?,6µM,-,0
COC(=O)c1ccc(N=NN2CCCCC2)cc1,2.82µM,2.24µM,?,8.49µM,14.1µM,8.2µM
Cc1ccc(CNC(=O)Cn2ccn(-c3cc(C)cc(C)c3)c(=O)c2=O)cc1,-,-,-,0,-,-
CC(Nc1ncnc2sccc12)c1ccccc1 (stereo not given),0,0,?,0,-,0
CS(=O)(=O)c1ccc2nc(NC(=O)Nc3ccccc3F)sc2c1,0.32µM,1.1µM,?,0.54µM,-,?
COc1cccc(/C=C2\SC(=S)N(CCC(=O)NNC(=O)c3ccccc3OC)C2=O)c1,0,0,0,0,-,0
CCn1c(SCc2cccc(OC)c2)nc2ccccc2c1=O,0,0,0,0,-,0
O=C(N/N=C/c1cccs1)c1cccc2cc[nH]c12,?,?,0,23.9µM,0,0
CC1CCc2sc(C(=O)NN)cc2C1 (stereo not given),0,0,?,?,-,0
c1ccc2ncc(-n3cnnn3)cc2c1,0,0,0,0,0,0
Cc1[nH]c2ccccc2c1C=NNC(=O)c1cc(-c2cccnc2)nc2ccccc12,-,-,16µM,-,-,0
Cc1ccc2nc(Cl)nc(-c3ccccc3)c2c1,0,0,0,0,-,0
COc1ccc(OCCC(=O)N2CCN(C)CC2)cc1,0,0,0,0,-,0
O=C1NC[C@@H](c2ccccc2)OC(=O)[C@@H](Cc2ccc(F)cc2)CC/C=C/C[C@H]1CC(=O)N(CCO)Cc1ccccc1,-,-,13µM,-,-,0
O=C(COC(=O)C1(c2ccccc2)CC1)NNC(=O)c1ccccc1,0,0,0,0,-,0
NC(=[SH+])N=N/C=C1/C=CC=CN1.O=S(=O)(O)O.[Fe],-,-,-,-,0[9.22 µM],-
SMILES,NPC1 promoter act,Rab9 promoter act,ELG1 DNA repair,FLuc counter,SMN2 splice enh,ELG1 genotox
Cn1c(=O)c2c(nc(N3CCOCC3)n2Cc2ccccc2)n(C)c1=O,-,-,-,0,0,-
CCc1ccc(C(=O)NNC(=O)CN2C(=O)NC(CC)(c3ccccc3)C2=O)cc1 (stereo not given),0,0,0,16.9µM,-,0
COc1ccccc1-c1cnn2c(NCc3ccccc3)cc(C)nc12,0,0,0,17µM,-,0
Cc1ccc(C(=O)Nc2nc(C)c(C)s2)o1,?,3.16µM,?,6.75µM,14.1µM,?
C=C(C)CNC(=O)CCc1nnc(C2(c3ccc(Cl)cc3)CCC2)o1,0,?,?,?,-,0
COc1ccc(CNC(=O)CCCC(=O)n2nc(C)c3ccccc32)cc1,0,0,0,0,-,0
O=C(Oc1ccc(C(=S)N2CCOCC2)cc1Cl)c1ccccc1F,0,0,?,?,-,0
Nc1nnc(SCC(=O)NC2CCCCCC2)s1,0,0,0,0,-,0
Cc1ccc(C2=NNC(C(O)C(O)C(O)C(C)O)S2)cc1 (stereo not given),0,0,?,24µM,0,?
O=C(Nc1ccc(F)cc1)c1nc2c(nnn2Cc2cccc3ccccc23)c(=O)[nH]1,0,0,0,27µM,-,0
COc1ccc2c(c1)O[C@@H](c1ccc3c(c1)OCO3)[C@H](O)C2=O,-,-,-,-,20µM,-
COc1ccc(-c2nc3ccccc3c(C(=O)Nc3ccc(S(=O)(=O)Nc4cc(C)on4)cc3)c2C)cc1,0,0,13µM,?,0,0
C=C(C)COc1ccc(-c2nc(N)ncc2Oc2ccccc2OC)c(O)c1,0,0,0,21µM,0,0
Cc1ccc2[nH]c(C(=O)Nc3ccccc3)cc2c1,-,-,-,2.13µM,-,-
CCCN(CCC)CCCNC(=O)c1cn(-c2ccc(OC)cc2)c(=O)c2ccccc12,0,0,0,0,-,0
CCOC(Cn1c(SCC(=O)Nc2cc(C)on2)nc2ccccc2c1=O)OCC,0,0,0,0,-,0
Cc1cccc(C(=O)O/N=C2\CCCc3ccccc32)c1,?,0,?,0.67µM,0,0
Nc1c(S(=O)(=O)O)cc(S(=O)(=O)O)c2ccc(N=Nc3ccccc3)c(O)c12,-,-,-,-,0[9.22 µM],-
COc1ccc(N(CC(=O)Nc2ccc3c(c2)OCO3)S(=O)(=O)c2ccccc2)c(OC)c1,0,0,15µM,0,0,0
C[C@H](CO)N1C[C@H](C)[C@@H](CN(C)S(C)(=O)=O)Oc2ccc(NC(=O)Cn3cnnn3)cc2C1=O,-,-,0,-,-,0
Cc1ccc(-c2nnc3ccc(SCC(=O)N4CCCc5ccccc54)nn23)cc1,0,0,18.4µM,0,0,0
O=C(Nc1cnc2ccccc2c1)c1cccnc1,3.2µM,2.2µM,?,11µM,13µM,4.6µM
CCOC(=O)C1CCN(C(=O)CNC(=O)c2nn(-c3ccc(OC)c(Cl)c3)c(=O)c3ccccc23)CC1,0,0,14.6µM,2.69µM,-,0
O=C(NCCN1CCCOC1=O)C(=O)NCCN1CCCOC1=O,0,0,0,0,-,0
O=C(Nc1cc(-c2ccccc2)cs1)c1ccco1,?,3.5µM,?,7.6µM,-,16µM
COc1ccc(-c2cn3ccccc3n2)cc1[N+](=O)[O-],4µM,1.4µM,?,1.7µM,11µM,?
CCC(=O)Nc1cccc(NC(=O)c2cccc([N+](=O)[O-])c2C)c1,0,0,23µM,0,0,0
CC(C)(C)OC(=O)C[C@@H]1C/C=C\C[C@@H](CC(=O)N[C@@H](CO)Cc2ccccc2)C(=O)NC[C@@H](c2ccccc2)OC1=O,-,-,7.3µM,-,-,0
N#C/C(=C\c1ccc[nH]1)C(=O)Nc1ccccc1F,1.3µM,0.5µM,?,?,-,12µM
